# Test system: ACVR2A
# Conditions: concentration: 1 μM, replicates: in singlicate; n = 1
# 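Note: KINOMEscan kinase panel screen.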
row,SMILES,%Inh [%]
1,COc1cccc(NC(=O)NCCNc2ccnc(Nc3ccc(F)cc3)n2)c1 [GSK1379879],0
2,CS(=O)(=O)c1cccc(CNc2nc(Nc3ccc4c(c3)CCC(=O)N4)ncc2C(F)(F)F)c1,0
3,c1ccc(Oc2ccc(Nc3ccnc4cc(-c5ccc(CN6CCCCC6)o5)ccc34)cc2)nc1 [GW567143],32
4,COC(=O)Nc1nc2cc(Oc3ccc(NC(=O)Nc4cccc(SC)c4)cc3)ccc2[nH]1.Cl [GW697999],0
5,Nc1ncc(-c2ccc3nccc(-c4ccncc4)c3c2)cc1S(=O)(=O)N1CCCCC1 [GSK1693850],2
6,Cc1ccc(-c2ccc3occ(-c4ccc(S(C)=O)cc4)c3c2)nn1 (stereo not shown),0
7,CC(C)NCC(Cc1ccccc1)NC(=O)c1cc(Br)c(-c2ccnc3[nH]ccc23)s1.Cl.Cl (stereo not shown) [GSK1383281],0
8,Cc1ccc(Nc2ccnc(Nc3ccc(C)c(F)c3)n2)cc1O.Cl [GW582868],53
9,Nc1cccc(-c2ccc3c(N)n[nH]c3c2)c1 [GSK2193613],0
10,CN1CCN(Cc2ccc(NC(=O)Nc3ccc(N(C)c4ccnc(Nc5ccc(CS(C)(=O)=O)cc5)n4)cc3)cc2)CC1.Cl [GW827654],0
11,Cc1ccc(NC(=O)c2ccc(Cl)c(Cl)c2)cc1-c1ccc(C(=O)Nc2ccncc2)cc1 [GSK1398460],0
12,CN(c1ccc(NC(=O)N2CCN(CCCN3CCOCC3)CC2)cc1)c1ccnc(Nc2ccc(CS(C)(=O)=O)cc2)n1.Cl [GW830899],23
13,CSc1ccc(NC2=C(c3ccc(Cl)cc3)C(=O)NC2=O)cc1 [SB-317658],15
14,O=C(Nc1n[nH]c2nc(-c3ccccc3)ccc12)C1CC1 [SB-708999],9
15,COc1cc(Nc2ccnc3cc(-c4ccncc4)ccc23)cc(OC)c1OC.Cl [GW494610],0
16,Cc1ccc(O)cc1Nc1ccnc2ccc(C(C)(C)C)cc12 [GW856805],8
17,Cc1ccc(NC(=O)c2ccnc(N3CCCCC3)c2)cc1-c1ccc(C(=O)NCC2CC2)cc1 [GW775610],0
18,Cc1cc(-c2ccnc(Nc3cccc(C#N)c3)n2)cc(C)c1O [GSK1440913],8
19,Cl.Cl.NCC(NC(=O)c1cc(-c2cccnc2)c(-c2ccnc3[nH]ccc23)s1)c1ccccc1 (stereo not shown) [GSK1323434],0

row,SMILES,%Inh [%]
1,COc1ccc(C2=C(Nc3cccc(O)c3)C(=O)NC2=O)cc1 [SB-390766],0
2,COC(=O)Nc1nc2ccc(Oc3ccc(NC(=O)Nc4cc(C(F)(F)F)ccc4F)cc3)cc2[nH]1.Cl [GW654607],0
3,O=C(Nc1n[nH]c2nc(-c3cccc(O)c3)ccc12)C1CC1 [SB-711805],43
4,N#Cc1cnc2cc(-c3cnc(CNCCN4CCOCC4)s3)ccc2c1Nc1ccc(Oc2ccccc2)cc1 [GW664114],0
5,CN(C)CCNS(=O)(=O)c1ccc(-c2ccnc3[nH]ccc23)cc1 [GSK977620],0
6,CN(C)c1ncnc2nc[nH]c12 [SKF-31736],0
7,COc1ccc(NC(=O)c2ccoc2)cc1-c1ccc(C(=O)NCC2CC2)cc1 [GW810437],0
8,O=C(Nc1c(F)cccc1F)c1cc(C(=O)c2ccccc2F)c[nH]1 [GSK1326180],0
9,Cn1cc(-c2cnc(N)c3c(-c4ccc5c(c4)CCN5C(=O)Cc4ccccc4)csc23)cn1 [GSK2593074],0
10,O=C(O)C(F)(F)F.O=c1[nH]ccc2nc(N[C@@H]3CCNC3)nc(Nc3cc(Cl)cc(Cl)c3)c12 [GSK2188764],0
11,CN(c1ccc(NC(=O)Nc2cccc(Cl)c2)cc1)c1ccnc(N)n1.Cl [GW830707],0
12,Cn1cc(-c2ccc3c(c2)CCN3C(=O)Cc2cc(F)cc(F)c2F)c2c(N)ncnc21 [GSK2634140],0
13,CC(C)(C)c1ccc(C(=O)Nc2cn3cc(-n4ccnc4)ccc3n2)cc1,10
14,CC(C)c1nc(-c2cccc(NS(=O)(=O)c3c(F)cccc3F)c2)c(-c2ccnc(Nc3ccc(N4CCOCC4)nc3)n2)s1.Cl [GSK1723980],0
15,O=C1NC(=O)C(c2ccccc2Cl)=C1Nc1cccc(Cl)c1 [SB-342409],0
16,CCn1c(-c2nonc2N)nc2c(-c3ccccc3)ncc(OCCCN)c21.O=C(O)C(F)(F)F.O=C(O)C(F)(F)F [GSK260205],0
17,COc1ccc(C)c(Nc2ccnc(Nc3ccc(-c4cnc[nH]4)cc3)n2)c1.Cl [GW784041],93.5
18,CN(c1ccc(F)c(NC(=O)c2cccc(OC(C)(C)C#N)c2Cl)c1)c1ccc2nc(NC(=O)C3CC3)sc2n1,0

# From PMC5540273 (PLoS ONE, 2017)
